# From PubChem BioAssay AID431 (Sanford-Burnham Center for Chemical Genomics, 2006)
# The campaign covered roughly 63,000 compounds. About 1,100 (1.7%) were called active. For the sample, actives were picked, then their nearest neighbours and some compounds at random. Entries with a potency or affinity are not part of this list. Unmarked numbers belong to inactive results.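 How the source made its calls: active means compounds whose percent cytotoxicity in the single-dose primary screen, scaled between solvent and toxic-drug controls, exceeds 50; inactive means the rest.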
# Assay: cytotoxicity in KRAS-transformed pancreatic duct cells, primary screen, cell-based, fluorescence, HTS (AID 431);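 further: 0% = DMSO solvent wells and 100% = doxorubicin-treated wells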
# Conditions: HPDE-C7K KRASV12 cells, Alamar Blue viability, 48 h; at 10 µM; stronger effect = higher value
row,Structure (SMILES),cytotoxicity
1,COc1ccc(C(C)=O)cc1COC(=O)c1c(C)noc1C,18.5%
2,O=C(Nc1ccc2c(c1)OCCO2)C1CCN(S(=O)(=O)c2cccs2)CC1,-8.1%
3,Cc1sc2nc(SCC(=O)NCc3ccco3)n(-c3ccccc3)c(=O)c2c1C,7.2%
4,CCCc1cc(=O)[nH]c(SCC(=O)c2cc(C)n(CCOC)c2C)n1,1.9%
5,Oc1ccccc1-c1cc(-c2ccc3c(c2)OCCO3)n[nH]1,16.4%
6,O=C(Cn1c(=O)sc2ccccc21)NCCOc1ccccc1F,-11.5%
7,OC(CN1CCOCC1)CN(c1ccccc1)c1ccccc1 (configuration not stated),-10.7%
8,COc1cc(NC(=O)c2ccco2)c(OC)cc1NC(=O)c1cc(OC)c(OC)c(OC)c1,50.8% (active)
9,CC(C)(C#N)Nn1cnnc1,-13.8%
10,O=C(c1ccccc1F)N1CCN(c2cccc(C(F)(F)F)c2)CC1,-5.2%
11,O=C(NCCc1ccccc1)C1CCCN(S(=O)(=O)c2cccnc2)C1 (configuration not stated),-7.8%
12,COc1ccc(N2CC(C(=O)NC3CC(C)(C)NC(C)(C)C3)CC2=O)cc1 (configuration not stated),-5%
13,Fc1ccc(Br)cc1C1C=C(c2ccc(Br)s2)Nc2ncnn21 (configuration not stated),56.5% (active)
14,COc1ccc2nc(SCC(N)=O)[nH]c2c1,-17.7%
15,Cc1[nH]c(=O)[nH]c1CN1CCCCC1,-10.3%
16,C=CCn1c(=N)n(CC(=O)OC)c2ccccc21,8.1%
17,COc1ccc(OC)c(S(=O)(=O)Nc2cc(OC)c(Cl)cc2OC)c1,6.9%
18,C=CCOC(=O)CCC(=O)Nc1cc(OC)nc(OC)n1,51.4% (active)
19,Cc1ccc(SCc2[nH]nc3c2C(c2ccc(C)o2)C(C#N)=C(N)O3)cc1 (configuration not stated),10.8%
20,N#CC1=C(SCC(=O)NC2CC2)NC(=O)C(C#N)C12CCCCC2 (configuration not stated),-27.1%
21,O=C1NCC2=C1C(c1ccc(Br)cc1)Nc1ccccc1N2 (configuration not stated),-0.1%

row,Structure (SMILES),cytotoxicity
1,CCOC(=O)Cn1c(C)c(C#N)c2ccccc21,8.1%
2,COc1ccc(NC(=O)C2CCN(S(=O)(=O)c3ccc(C)cc3)CC2)cc1OC,-26.5%
3,CN1CCN(Cc2cc(COCc3ccccc3)c3cccnc3c2O)CC1,4.8%
4,Cn1cc(Cl)c(C(=O)Nc2cccc(Cl)c2Cl)n1,-18.7%
5,CC(NC(=O)CSc1ncccn1)c1ccccc1 (configuration not stated),1.8%
6,COc1ccc(Nc2nc(N3CCCC3)c3ccccc3n2)cc1,22.5%
7,CN1CCN(C2=C(Cl)C(=O)N(C3CCCCC3)C2=O)CC1,3%
8,CCSC(SCC)[C@H](O)[C@@H](O)[C@H](O)[C@H](O)CO,-20.9%
9,COc1ccc(N2CCN(C(=O)c3cc4c(-c5cccc(OC)c5)nn(C)c4s3)CC2)cc1,15.7%
10,CCOC(=O)Nc1ccc2c(c1)N(C(=O)CCN1CCOCC1)c1ccccc1S2=O (configuration not stated),69.3% (active)
11,O=C(Nc1nc(-c2cccs2)c(-c2ccccc2)s1)c1ccco1,58.9% (active)
12,CCN1CCN(c2ncnc3c2sc(=S)n3-c2ccccc2)CC1,2.5%
13,COc1nc(Nc2cccc(C(F)(F)F)c2)nc(OC)n1,4.6%
14,COC(=O)c1[nH]c(C)c(/C(O)=C2\C(=O)C(=O)N(CCN(C)C)C2c2cc(OC)ccc2OC)c1C (configuration not stated),-7.9%
15,CC(=NCc1ccccc1)C1=C(O)COC1=O,-6%
16,Cc1ccc(-c2nc3ccccc3o2)cc1NC(=O)c1ccc2c(c1)OCO2,-8.2%
17,Cc1cccc(N2CCN(c3cccc(C)c3)C2c2cccnc2)c1,53.7% (active)
18,Cc1ccccc1S(=O)(=O)Cc1ccc(C(=O)N2CCN(c3ncccn3)CC2)o1,-21.5%
19,CCCn1nnnc1SCC(=O)c1ccc(NC(C)=O)cc1,-3.8%
20,CCOC(=O)CSc1nc2ccccc2c(=O)n1Cc1ccco1,-3%
21,CCC(C)NC(=O)c1c(N)n(/N=C/c2cccnc2)c2nc3ccccc3nc12 (configuration not stated),51.8% (active)

row,Structure (SMILES),cytotoxicity
1,O=C(c1cc(-c2ccccn2)nc2c(Cl)cccc12)N1CCN(C(=O)C2CCCO2)CC1 (configuration not stated),0.1%
2,CCOC(=O)Cc1csc(NC(=O)c2c(-c3c(F)cccc3Cl)noc2C)n1,-8.5%
3,c1ccc2c(c1)CCN2CCN1CCc2ccccc21,1.1%
4,O=C(Nc1ccccc1C(=O)NCc1ccco1)c1ccco1,7.2%
5,CC(C)C(NS(=O)(=O)c1ccc2c(c1)oc(=O)n2C)C(=O)N1CCN(Cc2ccccc2)CC1 (configuration not stated),7.1%
6,CCOC(=O)c1[nH]c(C)c(/C=N/O)c1C,0.1%
7,COc1ccc(-c2nnc3n2-c2ccccc2SC3)cc1OC,0%
8,CC[C@H]1OC(=O)C[C@@H](O)[C@H](C)[C@@H](O[C@@H]2O[C@H](C)C[C@H](N(C)C)[C@H]2O)[C@@H](CC=O)C[C@@H](C)C(=O)C=C[C@]2(C)O[C@H]2[C@@H]1C,76.8% (active)
9,O=C(Cn1cc2c(n1)CCCCC2)N1CCCCC1,5.5%
10,CCC(C)(C)NC(=O)C(c1cccn1C)N(Cc1ccccc1)C(=O)Cn1nnc2ccccc21 (configuration not stated),-4.3%
11,C=CCn1c(SCC(=O)Nc2c(C)cccc2C)nnc1-c1cnccn1,-10%
12,CCCc1cc(C(=O)Cc2ccc(C(=O)OCC)o2)c(O)cc1O,24.5%
13,O=C(Nc1cccnc1N1CCOCC1)c1ccco1,-0.2%
14,C=CCOc1nc2c(c(=O)n(C)c(=O)n2C)n1Cc1ccc(Cl)cc1,64.6% (active)
15,O=C(O)CSCCC(=O)Nc1ccc(F)cc1,-3.7%
16,CCOC(=O)N1CCC(NC(=O)C2=C(C)C(=O)OC23CCC(C)CC3)CC1 (configuration not stated),-10.3%
17,O=C(Nc1cc(C(F)(F)F)ccc1N1CCOCC1)c1cccnc1,2.2%
18,CC(C)N1C(=O)C2C(C(=O)NC3CCCCC3)C3C=CC2(O3)C1C(=O)NC1CCCCC1 (configuration not stated),13.7%
19,Cc1ccc(O)c(CC(C)C)n1,5.8%
20,O=S(=O)(c1ccc(F)cc1)N1CCC(N2CCN(c3ccccc3)CC2)CC1,16.8%
